# In PubChem BioAssay (NCATS):
# Inconclusive results are not listed. Unmarked numbers belong to inactive results. Activity calls are given as the source filed them. Calls come from the whole dose curve; as a rule, active = well fitted curve in the direction sought with a large enough effect; inconclusive = small, poorly fitted or top-dose-only effect, or another doubt; inactive = no such curve, though single readings can be large; an effect the other way counts as inactive or inconclusive.
# Molecular target: Aldehyde dehydrogenase, mitochondrial (Homo sapiens) (UniProt P05091)
# Experiment: qHTS for Inhibitors of the Aldehyde Dehydrogenase Family (ALDH2) Primary screen (AID 2061308);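 note: plate controls were vehicle for no effect and reference inhibitor for full effect; nearly all actives have a fitted effect of over 55% in size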
# Details: ALDH2 enzyme inhibition qHTS, 1536-well; series mostly up to 56 µM; activity change, negative = inhibition: at the top concentration
row,SMILES,"activity change, negative = inhibition"
1,O=C(COc1ccc(Cl)cc1)NC1CCC(NC(=O)COc2ccc(Cl)cc2)CC1 (centres undefined),-8.71%
2,COc1ccc(C(=O)NCc2cc(C(C)C)no2)cc1OC1CCN(C)CC1,2.57%
3,CC(C)n1c(=O)c(C(=O)NC2CC3CCC(C2)N3C[C@@H](O)CN(C)S(C)(=O)=O)cc2ccccc21 (some centres undefined),5.22%
4,Cn1c2ccc(NC(=O)c3ccccc3)cc2c(=O)n2nc(C(=O)O)cc12,-12.8% [at 28 µM]
5,CCCC(N[C@@H](C)C(=O)N1[C@H](C(=O)O)C[C@@H]2CCCC[C@@H]21)C(=O)OCC (some centres undefined),0.325%
6,Cn1cc(S(=O)(=O)c2ccc(Cl)cc2)c2cccc(N3CCNCC3)c21,9.07%
7,O=C(NCCN1CCOCC1)c1cc2c(Oc3ccc(NC(=O)C4(C(=O)Nc5ccc(F)cc5)CC4)cc3)ccnc2[nH]1,-8.39%
8,CC(=O)NC[C@H]1CN(c2ccc(N3CCSCC3)c(F)c2)C(=O)O1,23.9%
9,COc1ccccc1Oc1ccc(N(Cc2cccnc2)S(=O)(=O)CC(F)(F)F)cc1,-7.47%
10,CC(C)C[C@@H](C(=O)N[C@@H](Cc1ccc(OCc2ccccc2)cc1)C(=O)NC(C)(C)C)N(C)Cc1ccc(C(C)(C)C)cc1,-6.59%
11,COC(=O)N1CCC(n2ncc3c(N4CCOCC4)nc(-c4ccc(NC(=O)NC5CC5)cc4)nc32)CC1,18.4%

# Molecular target: Retinaldehyde dehydrogenase 3 (Homo sapiens) (UniProt P47895)
# Experiment: qHTS for Inhibitors of the Aldehyde Dehydrogenase Family (ALDH1A3) Validation screen (AID 2061312); note: nearly all actives have a fitted effect of over 45% in size; note: potency is the fitted concentration of half-maximal effect; for activity change, negative = inhibition: % is set by controls: 0 for no effect and ±100 for the full control effect
# Details: ALDH1A3 enzyme inhibition qHTS validation, fluorescence; series mostly up to 84.7 µM; activity change, negative = inhibition: at the top concentration
SMILES,"activity change, negative = inhibition",Potency
c1ccc(-c2ncc(CN3CCN(c4ncccn4)CC3)[nH]2)cc1,49.1%,–
COc1cc2nc(N3CCN(C(=O)COc4c(OC)cccc4C(C)C)CC3)nc(N)c2cc1OC,5.5%,–
O=C(c1ccc(F)cc1)C1CCN(CCn2c(=O)nc3n(c2=O)CCCC3)CC1,-32.9%,–
CC(C)(O)c1ccccc1CC[C@@H](SCC1(CC(=O)O)CC1)c1cccc(/C=C/c2ccc3ccc(Cl)cc3n2)c1,69.2%,–
Cc1cc(NC(=O)NCCN2CCC(O)(Cc3ccccc3)CC2)c2ccccc2n1,10.2%,–
CCCCc1ccc(C(=O)Nc2cc(-c3ccc(Cl)cc3)nn2-c2ccc(Cl)cc2)cc1,26.6%,–
CSc1ccc(C(=O)N[C@@H]2CCCC[C@@H]2NC(=O)CNC(=O)c2cc(C(F)(F)F)ccc2NC(=O)NC(C)C)cc1,11.5%,–
NC(=O)CCCSc1nc(N)nc(-c2c(Cl)cc3c4c(cccc24)COC3)n1,-15.6%,–
COC(=O)CCc1ccc(OCC(O)CNC(C)C)cc1 (centres undefined),31.1%,–
OC(CC1c2ccccc2-c2cncn21)C1CCCCC1 (centres undefined),105%,–
COc1ccc2c(c1O[C@H]1CCNC1)CCC2,-10.1%,–
c1cc(OCCCN2CCCCC2)ccc1CN1CCCCC1,-44.1%,–
CCOC(=O)[C@H](CCc1ccccc1)CC1(C(=O)N[C@H]2CCc3ccccc3N(CC(=O)O)C2=O)CCCC1,7.65%,–
O=C(O)c1ccccc1NC(=O)N1CCC(c2ccccc2C(F)(F)F)CC1,12.8%,–
COc1c(F)cccc1C(=O)N1C[C@@H](C)CC[C@H]1CNc1ccc(Br)cn1,14.5%,–
Cn1c(=O)cc(N2CCCC(N)C2)n(Cc2ccccc2C#N)c1=O (centres undefined),45.1%,–
O=C(O)c1cc(-c2ccccc2)nc2ccccc12,22.6%,–
CCOC(=O)c1sc(NC(=O)[C@H](C(C)C)n2c(=O)[nH]c3ccccc3c2=O)nc1C,-9.97%,–
C[C@H](Nc1cc2c(-c3ccc4c(c3)OCO4)noc2cn1)c1ccccc1,58%,–
O=C(O)CC1CCC(c2ccc(NC(=O)c3nnc(Nc4ccc(F)c(F)c4)o3)cc2)CC1 (centres undefined),-13%,–
CC(=O)c1ccc2c(c1)[C@H](NC(=O)c1ccc(F)c(Cl)c1)[C@H](O)C(C)(C)O2,25.1%,–
O=C(c1cc(Cc2n[nH]c(=O)c3ccccc23)ccc1F)N1CCCNCC1,-8.39%,–
CN[C@@H]1[C@@H](O)[C@@H](O[C@@H]2[C@@H](O)[C@H](O[C@H]3O[C@@H]([C@@H](C)NC)CC[C@H]3N)[C@@H](N)C[C@H]2N)OC[C@]1(C)O,42.2%,–
O=S(=O)(Nc1ccccc1N1CCCCC1)c1ccc(Cl)s1,-26.3%,–
CC(C)C(CO)Nc1nc(Nc2cc(N)cc(Cl)c2)c2ncn(C(C)C)c2n1 (centres undefined),-27.2%,–
CC(C)c1c(NC(=O)Nc2ccc(Cl)cc2)c(=O)n(-c2ccccc2)n1C,13.5%,–
CC[C@H]1OC(=O)[C@H](C)[C@@H](O[C@H]2C[C@@](C)(OC)[C@@H](O)[C@H](C)O2)C(C)[C@@H](O[C@@H]2O[C@H](C)C[C@H](N(C)C)[C@H]2O)[C@](C)(O)C[C@@H](C)CN(C)[C@H](C)[C@@H](O)[C@]1(C)O (some centres undefined),93.6%,–
CCCSc1nc(NC2CC2c2ccc(F)c(F)c2)c2nnn(C3CC(OCCO)C(O)C3O)c2n1 (centres undefined),–,31.6 µM (active)
